How the values were obtained:
Conditions in all cases: concentration: 1 μM,replicates: in singlicate; n = 1
[1] = test system: CSNK1G1
[2] = test system: CSNK1G2
[3] = test system: CSNK1G3
[4] = test system: CSNK2A1
[5] = test system: CSNK2A2
[6] = test system: T1, CTK
T1 construct: gene MATK

[7] = test system: DAPK1
[8] = test system: DAPK2
[9] = test system: DAPK3
[10] = test system: T2, DCAMKL1
T2 construct: gene DCLK1
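Also: KINOMEscan kinase panel screen.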

SMILES	%Inh [1] [%]	%Inh [2] [%]	%Inh [3] [%]	%Inh [4] [%]	%Inh [5] [%]	%Inh [6] [%]	%Inh [7] [%]	%Inh [8] [%]	%Inh [9] [%]	%Inh [10] [%]
FC(F)(F)c1cc(Br)cc(Nc2nccc(-c3cnn4ncccc34)n2)c1 [GW810578]	13	31	0	0	32	0	2	1	18	19
COc1cc2ncn(-c3cc(OCC4CCCCC4)c(C(N)=O)s3)c2cc1OC [GSK204559]	12	9	32	1	22	0	35	30	64	2
NC(=O)Nc1sc(-c2ccc(F)cc2)cc1C(N)=O [GW789449]	0	0	0	49	81	22	32	0	38	0
O=C1NCCc2[nH]c(-c3ccncc3)cc21	51	93.7	83	64	59	24	77	66	81	16
O=C(Nc1ccc(Oc2ccc3nc(NC(=O)C4CC4)cn3n2)c(F)c1)c1cccn(-c2ccccc2)c1=O	0	0	30	0	0	0	0	0	14	4
Cc1ccc(Nc2ccnc(Nc3ccc4c(c3)CS(=O)(=O)C4)n2)cc1O.Cl [GW579362]	10	0	19	63	84	25	63	38	70	25
O=C(Nc1cccc(C(F)(F)F)c1)c1cccc(Oc2ccc3nccn3n2)c1	1	10	1	0	0	69	0	0	0	0
COc1cc2nccc(Nc3ccc(Oc4ccccc4)cc3)c2cc1OC.Cl [GI261656]	0	0	25	0	24	0	0	0	2	0
CCNCC(Cc1ccccc1)NC(=O)c1cc(Br)c(-c2ccnc3[nH]ccc23)s1.Cl.Cl (stereo not shown) [GSK1383280]	8	5	46	87	71	0	7	9	28	42
Cc1ccc(CC(=O)N2CCc3cc(-c4cn(C)c5ncnc(N)c45)ccc32)cc1 [GSK2634758]	30	26	26	0	0	0	0	5	0	0
CC(C)S(=O)(=O)N1CCN(Cc2ccc3c(c2)nc(NC(=O)c2ccsc2)n3C[C@H](O)c2ccccc2)CC1 [GW635815]	16	5	20	6	37	0	0	0	31	0
Cn1ccc2ncnc(Oc3ccc(NC(=O)Nc4ccnc(C(F)(F)F)c4)c(Cl)c3)c21	0	9	0	0	10	0	7	0	0	4
CS(=O)(=O)c1cccc(CNc2nc(Nc3ccc4c(c3)[C@@H]3C[C@@H]4CNC3=O)ncc2C(F)(F)F)c1	0	23	81	34	64	0	27	0	9	48
CNC(=O)c1ccccc1Nc1nc(Nc2cccc(CS(C)(=O)=O)c2)ncc1C.O=CO [GSK1520489]	27	61	26	92.3	98.6	38	89	57	81	37
C[C@@H](Oc1cc(-n2cnc3cc(-c4cnn(C)c4)ccc32)sc1C(N)=O)c1ccccc1Cl [GSK580432]	30	0	15	7	67	0	75	43	34	10
Cc1nnc(-c2ccc3occ(-c4ccc(S(C)=O)cc4)c3n2)o1 (stereo not shown)	17	0	0	0	0	0	0	0	0	0
O=C(Nc1ccccc1)c1cccc(Oc2ccc3nccn3n2)c1	10	6	0	0	11	28	100	0	0	0

SMILES	%Inh [1] [%]	%Inh [2] [%]	%Inh [3] [%]	%Inh [4] [%]	%Inh [5] [%]	%Inh [6] [%]	%Inh [7] [%]	%Inh [8] [%]	%Inh [9] [%]	%Inh [10] [%]
C[C@@H]1CNc2c(sc3ccc4nc(-c5ccncc5)ccc4c23)C(=O)N1	16	15	21	38	0	0	30	24	13	4
Cn1ccc2ncnc(Oc3ccc(NC(=O)Nc4cccc(C(F)(F)F)c4)c(F)c3)c21	9	20	0	0	0	0	1	0	13	12
O=C(NCC1CC1)c1ccc(-c2cc(C(=O)NC3CC3)ccc2F)cc1 [GW810445]	0	0	0	0	0	0	0	3	19	0
CC(C(=O)NC1CCN(c2ccnc(Nc3ccc(F)cc3)n2)C1)c1ccc(Cl)cc1 (stereo not shown) [GSK1379713]	0	0	18	1	0	0	0	0	0	0
CC(=O)Nc1ccc(-c2cc3ncnc(SCC(=O)O)c3s2)cc1	15	0	8	75	68	14	23	8	9	0
C[C@@H]1CCN(C(=O)N2CCCC2)C[C@@H]1N(C)c1ncnc2[nH]ccc12	2	0	0	35	5	19	23	0	9	46
CSc1nccc(-c2c(-c3ccc(F)cc3)ncn2CCCN2CCOCC2)n1.Cl [SB-217146]	0	0	0	0	15	40	16	0	0	37
CC(=O)Nc1nc2cnc(Nc3cc(NC(=O)c4cccc(CC(C)(C)C#N)c4)ccc3C)nc2s1	14	1	0	21	21	0	0	0	4	26
CCCC(=O)Nc1n[nH]c2ncccc12 [SB-601436]	0	0	7	1	0	30	0	0	0	0
CCN1CCN(CCCC(=O)Nc2n[nH]c3nc(-c4ccc(O)cc4)c(Br)cc23)CC1 [SB-731579]	0	0	0	0	0	34	41	31	61	0
CN(c1ccc2c(c1)nc(NCc1ccc(F)cc1)n2C)c1ccnc(Nc2ccc(CS(C)(=O)=O)cc2)n1.Cl [GW813244]	0	6	0	0	24	14	5	7	0	28
C[C@@H]1CNc2c(sc3ccc4nc(-c5ccc(O)cc5)ccc4c23)C(=O)N1	29	38	32	48	43	43	35	34	26	37
O=C(Nc1n[nH]c2cc(-c3ccco3)ccc12)C1CC1 [SB-737447]	0	0	15	31	68	34	0	7	10	7
Cn1ccc2ncnc(Oc3ccc(NC(=O)Nc4cc(C(C)(C)C)on4)c(Cl)c3)c21	17	15	0	21	30	48	0	0	0	25
c1ccc(Oc2ccc(Nc3ccnc4ccc(-c5ccccn5)cc34)cc2)cc1 [GW407034]	11	0	10	0	14	0	0	0	5	9
COc1ccc(Nc2nccc(N3CCC(NC(=O)c4cccc(C#N)c4)C3)n2)cc1 (stereo not shown) [GSK1379730]	3	0	0	0	0	0	0	0	4	8
CN1CCN(CCNc2nc3cc(Oc4ccc(NC(=O)Nc5cc(C(F)(F)F)ccc5F)cc4)ccc3[nH]2)CC1.Cl.Cl [GW768504]	0	0	0	0	7	0	0	0	0	34
